This note sets out measurements from PubChem BioAssay (NCATS).

Results filed as inconclusive are left out. Unmarked numbers belong to inactive results. The source made the active and inactive calls. Calls come from the whole dose curve; as a rule, active = well fitted cell-killing curve with a large enough effect; inconclusive = small, poorly fitted or top-dose-only effect; inactive = flat fitted curve, though single readings scatter.
Potency is the fitted concentration of half-maximal effect.

The test is described as follows: Cellular viability qHTS for adrenocortical cancer (ACC) cell line NCI-H295R (AID 1963990).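 For activity change, negative = viability loss: 0% = DMSO only wells and -100% = full killing with cytotoxic reference compound.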 Note: nearly all actives have a fitted effect of over 60% in size. The following applies: CellTiter-Glo ATP luminescence, 48 h; series mostly up to 46.1 µM; activity change, negative = viability loss: at the top concentration. In short, it runs like this:
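Viability of NCI-H295R after 48 h of treatment (final up to 46 uM) measured through cellular ATP luminescence.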
Take `CCN1C[C@]2(OC(=O)c3ccccc3NC(C)=O)CC[C@H](OC)[C@@]34[C@H]5CC6[C@@H](OC)C[C@](O)(C(C[C@@H]23)[C@@H]14)[C@@]5(O)[C@@H]6OC`: the “activity change, negative = viability loss” value is -22.8%.
In the case of `O=c1[nH]c2ccc(Cl)cc2c(N[C@@H]2CN3CCC2CC3)c1-c1nc2ccccc2[nH]1`, the Potency is 355 nM (active).
Take `O=C(NCC1CCOCC1)c1cnc(Nc2ccc(Cl)cc2Cl)nc1C(F)(F)F`: the “activity change, negative = viability loss” value was 5.13%.
Still for that read-out and setting: to `O=C1C=CC[C@@H]2[C@H]3CCCN4CCC[C@@H](CN12)[C@@H]34` belongs -2.22%; to `CCOC(=O)c1c(C(C#N)=CN)c2ccc(Cl)c(Cl)c2n1C`, -33.4%; to `CN(C)CCN(C)CCc1ccc(Cl)c(Cl)c1`, -0.68%.
Take `C[C@]12CC[C@H]3[C@@H](CCC4=CC(=O)CC[C@@]43C)[C@H]1CC[C@H]2OC(=O)CCC1CCCC1`: the “activity change, negative = viability loss” value was -15.7%.
Consider `NC1=NC(=O)N2CC12` (stereo not drawn), for which the “activity change, negative = viability loss” value was -0.0166%.
